Our source for the Potency values is PubChem BioAssay AID2061324 (National Center for Advancing Translational Sciences (NCATS), 2025).

Records with an inconclusive call do not appear. The source made the active and inactive calls. Calls follow the shape of the dose curve; as a rule, active = well fitted inhibition curve with a large enough effect; inconclusive = small, poorly fitted or top-dose-only effect; inactive = flat fitted curve, though single readings scatter.

The nature of the experiment: Identification of antibody-drug conjugate (ADC) payloads which are substrates of ATP-binding cassette drug efflux transporters: ABCG2-HEK293-pcDNA cell line. The note with it: ABCG2-HEK293 transfected cells viability, CellTiter-Glo, 48 h. An excerpt: Antibody-drug conjugates (ADCs) feature an antibody recognizing a specific protein joined to a potent toxic payload. Numerous antibody-drug conjugates have received FDA approval; however, clinical resistance arises. Resistance mechanisms include decreased expression or mutation of the antibody target, impaired payload release, or increased expression of ATP-binding cassette (ABC) efflux transporters associated with multidrug resistance. We therefore sought to characterize the interaction of ABC multidrug transporters with ADC payloads. We performed a high-throughput screen with 27 common ADC payloads using cells lines expressing ABC transporters P-glycoprotein (P-gp, encoded by ABCB1) or ABCG2 (encoded by ABCG2). Confirmatory assays were also performed using cells transfected to express P-gp, ABCG2, or MRP1 (encoded by ABCC1). Several commonly used ADC payloads were substrates of P-gp, including calicheamicin gamma1, monomethyl auristatin E, DM1, and DM4. All the pyrrolobenzodiazepines tested - SJG136, SGD-1882, SG2057, and SG3199 - were substrates of P-gp, ABCG2, and MRP1. […] These findings highlight the risk of transporter-mediated resistance with certain ADC payloads and underscore the importance of selecting payloads that evade ABC transporter recognition in future ADC development.
HEK-293 cells were transfected with empty vector (pcDNA) or vector containing the human ABCB1 (MDR-19), ABCG2 (R-5), or ABCC1 gene (MRP1) and were maintained in EMEM with 2 mg/mL G418 added to maintain transporter expression. The HeLa derivative KB-3-1 and the P-gp overexpressing KB-8-5-11 subline were maintained in DMEM; KB-8-5-11 additionally received 100 ng/mL colchicine. H460 parental cells were obtained from the Division of Cancer Treatment and Diagnosis Tumor Repository, National Cancer Institute at Frederick, MD and were cultured in RPMI. The ABCG2 expressing subline H460 MX20 was generated by selecting H460 cells in 20 nM mitoxantrone. Media in all cases was supplemented with 10% FBS and 1% penicillin-streptomycin. We explored 27 common ADC payloads, in two orthogonal, paired cell line sets-a drug selected and transfected set for each transporter--to identify substrates of the ABC transporters P-gp and ABCG2. Compounds were sourced from Levena Biopharma (San Diego, CA), Selleck Chem (Houston, TX), ChemieTek (Indianapolis, IN), or Microsource Discovery Systems (Gaylordsville, CT). Screening was performed as previously described. Briefly, cells were plated at a density of 500 cells/well in 1536 well plates with compounds added using a 1536-head pin tool (Kalypsys, San Diego CA). Cells were incubated with cytotoxic drugs and processed with CellTiter Glo reagent (Promega, Madison, WI) to determine viability after 48 hours. P-gp substrates were identified by comparing compound activity between paired sets of low-expressing (sensitive) and over-expressing (resistant) cell lines.
With `CC[C@H](C)[C@H](NC(=O)[C@H]1CCCCN1C)C(=O)N(C)[C@H](C[C@@H](OC(C)=O)c1nc(C(=O)N[C@@H](Cc2ccccc2)C[C@H](C)C(=O)O)cs1)C(C)C`, the Potency was 23.8 nM (active).
The same measure for `COc1cc2cc(C(=O)N3C[C@@H](CCl)c4c3cc(O)c3ccccc43)[nH]c2c(OC)c1OC`: 7.5 nM (active).
As to `CC[C@H](C)[C@@H]([C@@H](CC(=O)N1CCC[C@H]1[C@H](OC)[C@@H](C)C(=O)N[C@H](C)[C@@H](O)c1ccccc1)OC)N(C)C(=O)[C@@H](NC(=O)[C@H](C(C)C)N(C)C)C(C)C`, the Potency is 9.5 nM (active).
As for `COc1cc2cc(c1Cl)N(C)C(=O)C[C@H](OC(=O)[C@H](C)N(C)C(=O)CCC(C)(C)S)[C@]1(C)OC1[C@H](C)C1C[C@@](O)(NC(=O)O1)[C@H](OC)/C=C/C=C(\C)C2` (some centres not stated), the Potency is 2.4 nM (active).
For the compound `CC[C@@]1(O)C(=O)OCc2c1cc1n(c2=O)Cc2cc3ccccc3nc2-1`, the Potency was 15 nM (active).
The same measure for `COc1cc2cc(c1Cl)N(C)C(=O)C[C@H](OC(=O)[C@H](C)N(C)C(=O)CCS)[C@]1(C)OC1[C@H](C)C1C[C@@](O)(NC(=O)O1)[C@H](OC)/C=C/C=C(\C)C2` (some centres not stated): 9.5 nM (active); for `COc1cc2cc(c1Cl)N(C)C(=O)C[C@H](OC(=O)C(C)C)[C@]1(C)O[C@H]1[C@H](C)[C@@H]1C[C@@](O)(NC(=O)O1)[C@H](OC)C=CC=C(C)C2`: 1.1 nM (active).
